NS1 inh: influenza NS1 inhibition. Potency, µM (series often up to 46.1 µM). actives 0.4% (n = 270,000). AID 2326; calls by dose curve; note: actives are rising curves; nearly all actives have a fitted effect of over 50% in size
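Growth recovery, yeast-based: influenza A NS1 expressed in S. cerevisiae causes slow growth, and suppressors are detected by OD600. The parent strain without NS1 is used as positive control.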
Pf growth 96h: P. falciparum growth inhibition at 96 hour, primary screen for plastid delayed-death inhibitors | Potency, µM (doses to about 28.7 µM), most hits filed as inhibitors | P. falciparum luciferase reporter growth, 96 h | actives 6.9% (n = 320,000)
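Delayed-death screen, second-generation endpoint: infected erythrocytes, 2% hematocrit, 0.05% parasitemia final; 96 hours at 37 C, 5% CO2; luciferase detection reagent; luminescence decrease equals reduced growth.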
Pf growth 48h: P. falciparum growth inhibition at 48 hours (one generation). P. falciparum luciferase growth in erythrocytes, 48 h. Potency, µM (highest dose often 28.7 µM), usual class: inhibitors. actives 5.9% (n = 310,000)
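Compounds are pin-transferred into medium, infected erythrocytes (2% hematocrit, 0.1% parasitemia final) are added, and plates sit one parasite generation at 37 C in 5% CO2. Detection reagent is then added and luminescence measured.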
Shiga inhibitor: blocks Shiga toxin action in Vero cells; Vero cells, Shiga toxin protein synthesis inhibition reporter; actives 9.2% (n = 290,000); inhibition, % at 38.7 µM; AID 2315; in the data active = inhibition mostly above about 28%, no sharp cut-off; inactive = mostly below about 43%
Sm TGR block: inhibitors of Schistosoma mansoni thioredoxin glutathione reductase. Potency, µM (titrated, usually from 114 µM), usual class: inhibitors. actives 3% (n = 360,000). Q962Y6. purified TGR, DTNB reduction, TNB absorbance 405 nm; note: nearly all actives have a fitted effect of over 60% in size
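TGR 20 nM + NADPH 100 uM (dispensed conc.), cpd preinc 15 min RT; start with NADPH (500 uM addition) then DTNB (15 mM addition). Kinetic TNB absorbance, 405 nm filter. Four-parameter Hill fit across titration.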
CHX counter: affects cycloheximide protein synthesis inhibition readout, counter-screen; max response, %; cell reporter, cycloheximide protein synthesis inhibition counterscreen; actives 12% (n = 300,000); in the data active = max response mostly above about 13%, no sharp cut-off; inactive = mostly below about 14%; note: read at 38.3 µM for the half of the compounds with a filed dose
Large screens that a line does not name were inactive. The list is not random: actives were taken first. Their share in the collection is about 21%. Unless noted, calls come from the whole dose curve; as a rule, active = well fitted curve in the direction sought with a large enough effect; inconclusive = small, poorly fitted or top-dose-only effect, or another doubt; inactive = no such curve, though single readings can be large; an effect the other way counts as inactive or inconclusive.

CCN(CC)CCNC(=O)c1c(C)oc2ncn(C)c(=O)c12	none (no result: NS1 inh, Pf growth 96h, Pf growth 48h, Shiga inhibitor, CHX counter)
CSc1ccccc1OCc1cc(C(=O)N2CCN(Cc3nccn3C)CC2)no1	Pf growth 96h inconclusive
COc1ccccc1OCCC(=O)NCc1ccc2c(c1)OCO2	none (no result: NS1 inh)
COc1ccc(Nc2ccc(S(=O)(=O)N3CCCCCC3)cc2[N+](=O)[O-])cc1	Pf growth 96h inconclusive
O=C1N(Cc2cccnc2)C[C@@H]2C[C@@H](c3ccc(-c4ccccc4)cc3)N3CCC[C@@]123	Pf growth 96h inconclusive, Pf growth 48h 12µM
O=C1Nc2ccccc2N(O)N1c1cc(-c2ccccc2)[nH]n1	none (no result: NS1 inh)
CCCc1ccc(C(C)NC(=S)NC2CCCCC2)cc1 (centres undefined)	Pf growth 48h 13.1µM
O=C(Nc1ccc(S(=O)(=O)Nc2nccs2)cc1)c1ccc(S(=O)(=O)N2CCOCC2)cc1	Pf growth 96h inconclusive, Pf growth 48h inconclusive
O=C(NCC(=O)N1CCOCC1)c1ccc(Cl)cc1	CHX counter 18
COc1cccc(/C=C2\SC(=S)N(CCC(=O)Nc3ccc(O)cc3)C2=O)c1	Pf growth 96h inconclusive, Shiga inhibitor 47, CHX counter 30
Cc1ccc(OCc2cc(C(=O)N3CCN(C4CCCC4)CC3)no2)cc1C	Shiga inhibitor 53, Sm TGR block inconclusive, CHX counter 42
COC(=O)c1ccc(Oc2cc(C)nc(NCc3ccccc3)n2)cc1	Pf growth 96h 10.4µM, Pf growth 48h inconclusive
COc1ccc(-n2sc3ccc(F)cc3c2=O)cc1	Pf growth 48h 4.15µM (no result: NS1 inh, Shiga inhibitor, CHX counter)
O=C(N/N=C/c1cccnc1)c1cccc(N2CCCC2=O)c1	CHX counter 27
COc1cccc(OCC(=O)Nc2cc(Cl)ccc2Oc2ccccc2)c1	Pf growth 96h inconclusive, Pf growth 48h inconclusive
Cc1cc(C(F)(F)F)nc(SCCN2CCCCC2)c1C#N	Pf growth 96h inconclusive
Cc1cccc(C)c1NC(=O)CCCCCC1NC(=O)NC1C (centres undefined)	Sm TGR block 25µM (no result: NS1 inh)
Cc1ccc(C2(CC(=O)O)CCOC(C)(C)C2)cc1 (centres undefined)	Pf growth 96h 9.28µM
Cc1cc(NC(=O)C2CCCCC2)ccc1NC(=O)c1ccccc1Cl	none
COc1cc(NC(=O)COc2ccc(Cl)cc2)ccc1NC(=O)C(C)C	none
O=c1[nH]c(-c2ccc(Cl)cc2)nc(=S)[nH]1	none
Cc1cc(C(=O)Cn2nc(C(=O)O)c3ccccc3c2=O)c(C)n1-c1ccccc1	Shiga inhibitor 95.4, CHX counter 58.6
Cc1c(O)ccc(C(=O)CN2CCN(c3ccccc3)CC2)c1O	Pf growth 96h inconclusive, Sm TGR block 22.4µM
Cc1nc(-c2ccccn2)sc1C(=O)Nc1ccc(Cl)c(Cl)c1	Shiga inhibitor 128, CHX counter 26
Cc1nc(N2CCOCC2)c2c(C(=O)N(C)Cc3ccccc3)c(C)oc2n1	none (no result: NS1 inh, Pf growth 96h, Pf growth 48h, Shiga inhibitor, CHX counter)
COCCN1CC(=O)N2C(c3cccc(OC)c3)c3[nH]c4ccccc4c3C[C@H]2C1=O (some centres undefined)	Pf growth 96h inconclusive, Pf growth 48h 12µM
Cc1cccc(NC(=O)c2ccc(CN3CCN(Cc4ccccc4)CC3)cc2)c1	Pf growth 48h inconclusive, CHX counter 27
CCCCN(C(=O)CCC(=O)Nc1cc(C)on1)C(C(=O)NC1CCCC1)c1ccccc1OCC (centres undefined)	Pf growth 48h 14.7µM
Cc1nn(-c2ccccc2C(=O)O)c(=O)c2ccccc12	none
O=C1NN(c2ccc(F)cc2)C(=O)/C1=C\c1cnn(-c2ccccc2)c1	none (no result: Sm TGR block)
O=C(c1sc2cccc(Cl)c2c1Cl)N1CCN(CCc2ccccn2)CC1	none
CCCCC(NC(=O)CCc1c(C)c2cc3c4c(oc3c(C)c2oc1=O)CCCC4)C(=O)O (centres undefined)	none
COc1ccccc1NC(=O)CCc1nc(-c2ccccc2F)no1	CHX counter 15.8
COc1ccc(C(=O)NCCn2cc(SCC(=O)Nc3ccc4c(c3)OCCO4)c3ccccc32)cc1	none (no result: NS1 inh, Pf growth 96h, Pf growth 48h, Shiga inhibitor, CHX counter)
COC(=O)/C(C#N)=C/c1ccc(C)o1	none
CC(C)Cn1c(CCCNC(=O)c2ccco2)nc2ccccc21	none
COc1ccc(C(=O)N=c2sc3ccccc3n2C)cc1OC	none (no result: Sm TGR block)
COc1ccc(/C=N\NC(=O)c2cc(O)c(O)c(O)c2)cc1CN1CCN(c2ccc(F)cc2)CC1	NS1 inh inconclusive, Pf growth 96h inconclusive, Pf growth 48h 4.7µM
CC(=O)N1CCN(C(=O)CCc2cc(C(C)(C)C)c(O)c(C(C)(C)C)c2)CC1	Pf growth 96h 13.1µM, Pf growth 48h inconclusive
COCCNC(=O)CN1C(=O)NC2(CCCc3cc(OC)ccc32)C1=O (centres undefined)	none
Cc1ccccc1OCCN(C#N)c1nc(N(C)C)nc(N(C)C)n1	Pf growth 48h 12µM
COc1cc(C2/C(=C(\O)c3ccc4c(c3)CC(C)O4)C(=O)C(=O)N2CC2CCCO2)cc(OC)c1OC (centres undefined)	none
CCN(CC)c1ccc(S(=O)(=O)N2CCOCC2)cc1NC(=O)CN1C(=O)NC2(CCC(C)CC2)C1=O (centres undefined)	Pf growth 96h 13µM, Pf growth 48h inconclusive (no result: NS1 inh, Shiga inhibitor, CHX counter)
O=C(NC1CCCCC1)C(c1ccc2ncccc2c1)N(Cc1cccs1)C(=O)c1cccs1 (centres undefined)	Pf growth 96h inconclusive, Pf growth 48h 12µM
CCOc1cc(Br)cc(/C=C2\SC(=Nc3ccccc3)NC2=O)c1O	Pf growth 96h inconclusive, Pf growth 48h inconclusive
COc1cccc(C2/C(=C(/O)c3ccc4c(c3)OCO4)C(=O)C(=O)N2CCN2CCOCC2)c1 (centres undefined)	Pf growth 96h inconclusive, CHX counter 9.6
Cc1cccc(NC(=O)C2COc3ccccc3O2)n1 (centres undefined)	Pf growth 48h inconclusive, Shiga inhibitor 54.9, CHX counter 47.3
CN(C)CCN(C(=O)c1ccc2ccccc2c1)c1nc2ccc(Br)cc2s1	Pf growth 96h inconclusive, CHX counter 16.4
O=C(CSc1nnc(C2CC2)n1-c1ccccc1)NCCc1ccccc1	Pf growth 96h inconclusive (no result: Pf growth 48h)
CC[C@H](C)[C@H](NC(=O)[C@H](CCC(=O)O)NC(=O)CNC(=O)[C@@H](NC(=O)[C@H](CCC(=O)O)NC(=O)[C@H](CCC(=O)O)NC(=O)[C@H](CC(C)C)NC(=O)CNC(=O)[C@@H]1CCCN1C(=O)[C@H](CCC(=O)O)NC(=O)[C@@H](N)[C@@H](C)O)C(C)C)C(=O)N[C@@H](CCC(=O)O)C(=O)N[C@@H](CCC(N)=O)C(=O)N[C@@H](CCCCN)C(=O)N[C@@H](CCC(N)=O)C(=O)N[C@@H](CC(C)C)C(=O)N[C@@H](CCC(N)=O)C(=O)O	none (no result: NS1 inh, Pf growth 96h, Pf growth 48h, Sm TGR block)
CSc1cccc(NC(=O)c2cccc(N3CCCS3(=O)=O)c2)c1	none (no result: NS1 inh, Pf growth 96h, Pf growth 48h, Shiga inhibitor, CHX counter)
NC(=S)Nc1cccc2cc3ccccc3cc12	Shiga inhibitor 78, CHX counter 43
Fc1ccccc1NC(=S)N1CCCCC1	none
O=C(Nc1cc(Cl)ccc1Cl)C1CC(=O)N(c2ccc(Br)cc2)C1 (centres undefined)	Pf growth 96h inconclusive (no result: Pf growth 48h)
NS(=O)(=O)c1nn2cc(-c3ccccc3)nc2s1	Shiga inhibitor 59.3, CHX counter 19.2 (no result: NS1 inh, Pf growth 96h, Pf growth 48h, Sm TGR block)
COc1ccccc1CN(CC(=O)NCc1ccc2c(c1)OCO2)C(=O)c1ccc2c(c1)OCCO2	Pf growth 96h 9.3µM
C/C(=C\c1ccc(Cl)cc1)C(=O)c1c(C)cc(C)[nH]c1=O	NS1 inh inconclusive, Pf growth 96h inconclusive

Compound activity from PubChem BioAssay.
